As a reminder, the inhibition is the drop in the measured response relative to a control, in per cent.

SMILES strings stand for the structures. Where “and” joins values, the source holds several entries; their conditions need not be identical. Equal values may be shown once. Out of some 330,000 compounds screened, about 4,400 (1.3%) were called active. Shown is part of a subset that was picked to be rich in actives. Values without a mark were called inactive.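 Rule for the calls: active = growth inhibition of the mutant yeast at or above 50%; inactive = the rest.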

A short description of the assay: growth inhibition of tim23-1 ts yeast – luminescence, uHTS, primary screen (AID 463212).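 Note: temperature-sensitive mutant grown at 25 °C; plate controls were DMSO-treated mutant yeast for no effect and medium wells lacking yeast for full effect.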 To be noted: S. cerevisiae tim23-1 growth, BacTiter-Glo luminescence, 24 h; at 20 µM; active compounds read high.
With `CCn1ncc(Br)c1C(=O)Nc1cc(C)ccc1F`, the inhibition is 38.3%.
On to `CN(C(=O)COC(=O)CNC(=O)C12CC3CC(CC(C3)C1)C2)c1ccccc1`, for which the inhibition was 3.66%.
With `COc1ccc2[nH]c(C(=O)N/N=C/c3cc(OC)c(OC)c(OC)c3)cc2c1`, the inhibition was 20.6%.
Regarding `O=C1C(=O)N(CC2COc3ccccc3O2)c2ccccc21` (configuration not stated), the inhibition is 72.4% (active).
As for `COc1cc(N2C(=O)CSC2=S)cc(OC)c1OC`, the inhibition is 23.9%.
The same measure for `CCC1=NN(C(=O)Cc2ccc([N+](=O)[O-])cc2)C(O)(c2ccc(Br)cc2)C1` (configuration not stated): 50% (active); for `COc1cccc(CN2CCN(Cc3ccc4cccc(F)c4n3)CC2CCO)c1` (configuration not stated): 6.61%; for `Cc1[nH]c2ccccc2c1-c1ccc(Cl)nn1`: 5.43%.
Consider `O=C1C=C(c2cccc(Cl)c2O)C[C@@H](c2ccc(F)cc2)C1`, for which the inhibition is 63.4% (active).
The same measure for `COCCOCCn1cnc2ccccc21`: 2.15%; for `Cc1cc(C)cc(NC(=O)C2CCCN2S(=O)(=O)c2cccc3cccnc23)c1` (configuration not stated): 47.9%; for `Cc1ccsc1C1C(C#N)=C(N)OC2=C1C(=O)CC(C)(C)C2` (configuration not stated): 15.8%.
The same measure for `c1ccc(-c2nc(NCc3ccco3)c3ccccc3n2)cc1`: 53% (active); for `Cc1cc(N2CCN(C)CC2)nc2ccc(NC(=S)N3CCOCC3)cc12`: 12.1%; for `Oc1ccc(/C=N/Nc2ccc(C(F)(F)F)cn2)cc1O`: 16.3%.
Then `CC(Oc1ccc2c(-c3ccccc3)cc(=O)oc2c1)C(=O)NC(Cc1c[nH]c2ccccc12)C(=O)O` (configuration not stated), with 21%; and `CC(=O)Nc1cccc(C(=O)OCC(=O)c2ccc3c(c2)OCO3)c1`, with 2.44%.
`CC1(c2ccccc2)CC(C)(C)N(C(=O)c2cc([N+](=O)[O-])cc([N+](=O)[O-])c2)c2ccccc21` (configuration not stated): the inhibition was 4.81%.
Then `CC(C)Cc1ccc(C(C)C(=N)N)cc1` (configuration not stated), with 3.35%; and `COC(=O)c1ccccc1NC(=O)CSc1nc2c(c(=O)[nH]1)CCC2`, with 16%.
The same measure for `Cc1cccc(N2CCN(C(=O)c3cc4c(=O)[nH]c5ccccc5c4n3C)CC2)c1C`: 13%.
With `CCOc1ccc(NC(=O)CCC(=O)N/N=C/c2ccc([N+](=O)[O-])s2)cc1`, the inhibition is 79.1% (active).
In the case of `O=C(CNC(=O)OCc1ccccc1)Oc1cc2oc(=O)cc(-c3ccccc3)c2cc1Cl`, the inhibition was 54.3% (active).
Then `O=C(NOCc1ccccc1)c1cccc([N+](=O)[O-])c1`, with 40.8%.
Then `O=C1COc2ccc(S(=O)(=O)NCCc3ccc(Cl)cc3)cc2N1`, with 8.79%; and `Cc1ccc(-n2c(=O)c(C#N)cc3c(=O)n4ccccc4nc32)cc1C`, with -9.74%.
The same measure for `COC(=O)CNC(=O)c1cc(-c2ccncc2)nc2ccccc12`: 10.9%; for `Cn1c2ccccc2c2c(C(=O)N3CCN(c4ccc(F)cc4)CC3)cn(C3CCCC3)c(=O)c21`: 31.3%; for `Cc1cc(=O)cc(C)[nH]1`: 9.7%.
For `CCOc1ccc(C(C)C)cc1S(=O)(=O)n1nc(C)cc1C`, the inhibition was 36.9%.
The same measure for `COC(=O)c1sccc1NC(=O)COc1ccc(Cl)cc1`: 6.02%; for `Cc1ccc(S(=O)(=O)N2CC(O)C[C@H]2C(=O)OCC(=O)Nc2ccc(N3CCOCC3)cc2)cc1C` (some centres not stated): 4.11%.
Then `O=C1CC(C(F)(F)C(F)(F)C(F)(F)C(F)(F)F)=Nc2ccccc2N1`, with 15.9%; and `COCCn1c(C)cc(C(=O)CN2c3cccc4cccc(c34)S2(=O)=O)c1C`, with 5.11%.
Consider `Cc1cc(C)nc(NC2=NCC(=O)N2c2ccc(Cl)cc2)n1`, for which the inhibition was -5.7%.
The same measure for `C=CCn1c(P(C)(=O)O)nc2ccccc21`: 5.79% and -9.61%; for `COC(=O)c1c(NC(=O)c2ccc(S(=O)(=O)N3CCOCC3)cc2)sc2c1CCN(C(C)C)C2`: 8.38%.
As for `CC(OC(=O)c1ccc([N+](=O)[O-])cc1)C(=O)NCC1CCCCC1` (configuration not stated), the inhibition is 3.5%.
Then `O=C(c1ccco1)N1CCN(C(=O)C2CCCN(S(=O)(=O)c3cccc4nsnc34)C2)CC1` (configuration not stated), with 9.26%; and `Fc1ccccc1-c1cc2cc3c(cc2cn1)OCO3`, with 54.8% (active); and `COC(=O)c1cccc(N(C(=O)CNC(=O)c2cccs2)C(C(=O)NCC2CCCO2)c2ccc(OC)c(OC)c2)c1` (configuration not stated), with 0.773%.
Take `COc1ccc(C(=O)Nc2cc(C)c(NC(=O)c3ccccc3OC)cn2)cc1`: the inhibition is 28.7%.
Then `Oc1c(CN2CCN(c3ccc(F)cc3)CC2)cc(Cl)c2cccnc12`, with 54.1% (active).
Then `CC1CCC2CCCCC2N1C(=O)c1cc([N+](=O)[O-])cc([N+](=O)[O-])c1` (configuration not stated), with 51.9% (active).
The same measure for `CC(C(=O)NC1CCCC1)N(c1ccc(Oc2ccccc2)cc1)S(C)(=O)=O` (configuration not stated): 29.3%; for `N#Cc1cccc(CSc2ncnc(N)n2)c1`: 10.7%.
As to `CCOc1ccc(CN2CCC(n3nccc3NC(=O)C3CC3)CC2)cc1CO`, the inhibition is -0.767%.
The same measure for `O=C(/C=C/c1ccccc1)c1ccccc1O`: 55.8% (active); for `CN(CC(=O)Nc1ccccc1[N+](=O)[O-])Cc1ccc(Br)cc1`: 1.11%.
For the compound `O=C1N[C@@H](Cc2ccccc2)C(=O)N2[C@H]1C[C@]1(Br)c3ccccc3N(S(=O)(=O)c3ccccc3)[C@H]21`, the inhibition is 5.8%.
Consider `O=C1C=C(c2cccc(Cl)c2)C[C@@H](c2ccc(F)cc2)C1`, for which the inhibition is 35.1%.
Regarding `NC(=O)c1cc(-c2cccnc2)nc2ccc(Br)cc12`, the inhibition was -4.37%.
As to `O=C(c1cc(-c2ccc(O)cc2)on1)N1CCCc2ccccc21`, the inhibition was 54.2% (active).
Then `CCOc1ccccc1Oc1cn[nH]c1-c1ccc(OC)cc1O`, with -69.3%; and `O=C(/C=C/c1c(F)cccc1Cl)Nc1nn[nH]n1`, with 9.19%.
In the case of `CCC(CC)NC(=O)/C=C/c1cccc([N+](=O)[O-])c1`, the inhibition was 17.4%.
`COc1ccccc1NS(=O)(=O)c1ccc(C)c(C(=O)NNC(=O)c2csc(N3CCOCC3)n2)c1`: the inhibition is -7.58%.
Consider `Cc1cc(C(=O)CCl)c(C)n1CC1COc2ccccc2O1` (configuration not stated), for which the inhibition was 34.4%.
In the case of `O=C(CNC(=O)c1ccc(Cl)cc1Cl)NCC(=O)Nc1ccccc1N1CCOCC1`, the inhibition was 3.5%.
As for `Cc1ccc(Oc2cnn(-c3ccccc3)c(=O)c2Br)cc1`, the inhibition is 55.2% (active).
For the compound `CCSC1=C(C#N)C(=O)n2c1cc1c2CCCC1`, the inhibition was 58% (active).
Then `COc1ccc(-c2n[nH]c(C)c2-c2ccccc2OC)c(O)c1`, with 38.9%.
`Cc1cccc(C)c1N1C(=O)CN(Cc2ccccc2)C1=S`: the inhibition is 54.6% (active).
As to `O=C(NCc1ccccc1)c1onc(CSc2nc3ccccc3[nH]2)c1C(=O)NCc1ccccc1`, the inhibition was 6.16%.
For `COc1ccc(CC2c3cc(OC)c(OC)cc3CC[N+]2(C)CCC(=O)OCCCCCOC(=O)CC[N+]2(C)CCc3cc(OC)c(OC)cc3C2Cc2ccc(OC)c(OC)c2)cc1OC` (configuration not stated), the inhibition is 3.67%.
Then `Cc1ccc(OC(=O)c2cncc(Br)c2)c(C)c1`, with 14.1%; and `CCOc1cc(/C=C2\SC(N3CCCCC3)=NC2=O)ccc1O`, with 38.3%.
Regarding `O=C(N/N=C1\CCSC1)c1cc(Cl)ccc1O`, the inhibition is 7.53%.
Regarding `N/C(=N\OC(=O)CC1CCCCC1)c1ccccc1`, the inhibition is 56.4% (active).
`CC(OC(=O)c1ccc2ccccc2n1)C(=O)c1ccccc1` (configuration not stated): the inhibition was 10.7%.
Regarding `COc1ccc(-c2nn(-c3ccccc3)cc2/C=N/Nc2ccccn2)cc1OC`, the inhibition was 45.7%.
The same measure for `O=C(Nc1ccc(Cl)cc1)Nc1nnc(/C=C/c2ccccc2)s1`: -4.19%; for `O=c1oc2ccccc2c(NC2CCCCC2)c1NS(=O)(=O)c1ccc(Cl)cc1`: 25.2%; for `O=C(N[C@H]1C/C=C\C(c2cccc(F)c2)N(Cc2ccccc2)C(=O)C1)OCC1c2ccccc2-c2ccccc21` (some centres not stated): 59.7% (active).
The same measure for `O=C(O)c1ccc(S(=O)(=O)N2CCC(Cc3ccccc3)CC2)cc1`: -3.54%.
Then `CC(C)(C)c1ccc(C(=O)NNC(=O)Cc2ccccc2)cc1`, with 8.91%; and `Clc1ccc(Cc2nnc(-c3cccs3)o2)cc1`, with 15%; and `O=[N+]([O-])c1ccc2nc(-c3ccccn3)[nH]c2c1`, with 46.5%.
Regarding `CC/C(O)=C1\C(=O)CC(C)(C)CC1=NCCc1nc2ccccc2[nH]1`, the inhibition is -7.57%.
Then `[O-][n+]1c2c(nn1-c1ccc(Cl)c(Cl)c1)-c1nonc1CC2`, with 4.72%; and `COCCCNc1nc2ccccc2nc1NS(=O)(=O)c1ccc(F)cc1`, with 21.6%.
In the case of `CCn1c(SCC(=O)Nc2cc(C)ccc2C)nnc1-c1cnccn1`, the inhibition is 5.06%.
Consider `CCc1ccc(C2C(C#N)=C(N)N(N3CCOCC3)C3=C2C(=O)CC(C)(C)C3)s1` (configuration not stated), for which the inhibition is 5.14%.
Turning to `Cc1cc(C(=O)COC(=O)C2CC2)c(C)n1-c1ccc(F)cc1`, the inhibition is 35.7%.
Then `COc1ccc(N(Cc2cc3ccc(C)cc3[nH]c2=O)S(=O)(=O)c2ccccc2)cc1`, with 48.9%; and `Cc1cccc(C)c1NC(=O)C(Cl)C(=O)c1ccccc1` (configuration not stated), with 80.7% (active).
Then `CCc1ccc(S(=O)(=O)NCC(O)COc2ccc(OC)cc2)cc1` (configuration not stated), with 13.2%.
The same measure for `CC[C@]1(C(=O)OC)[C@H]2C(=O)N(Cc3ccccc3)C(=O)[C@H]2[C@H]2CN=C(SCc3ccccc3)N21`: 37.7%; for `O=C1Oc2ccccc2C(=O)/C1=C/c1ccccc1O`: 61.1% (active); for `COCC(C)OC(=O)c1c(N)n(CCCN2CCOCC2)c2nc3ccccc3nc12` (configuration not stated): 5.92%.
As for `c1ccc2cc(CCCc3cc4ccccc4cn3)ncc2c1`, the inhibition is 51.6% (active).
The same measure for `COc1ccc(OC)c(S(=O)(=O)n2c([N+](=O)[O-])cnc2C)c1`: 12.9%.

These data come from PubChem BioAssay AID463212 (Sanford-Burnham Center for Chemical Genomics, 2010).
